In all, about 190,000 compounds went through this assay and about 810 (0.43%) were called active. The list comes from a sample in which actives are over-represented; it also holds similar structures and randomly drawn compounds. Unmarked numbers belong to inactive results. No stated cut-off is given here; in the data, active means inhibition above about 50%; inactive means the rest.

The target in this assay is Mannose-6-phosphate isomerase (Homo sapiens) (UniProt P34949). In words: MPI enzyme activity inhibition – biochemical, fluorescence intensity, coupled assay, primary screen (AID 1209).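 Further: plate controls were DMSO vehicle for no effect and wells lacking substrate for full effect.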 The following applies: purified PMI enzyme, at 20 µM, stronger effect = higher value.
Chain of Mannose-6-phosphate isomerase (Homo sapiens) (P34949 whole entry, looked up): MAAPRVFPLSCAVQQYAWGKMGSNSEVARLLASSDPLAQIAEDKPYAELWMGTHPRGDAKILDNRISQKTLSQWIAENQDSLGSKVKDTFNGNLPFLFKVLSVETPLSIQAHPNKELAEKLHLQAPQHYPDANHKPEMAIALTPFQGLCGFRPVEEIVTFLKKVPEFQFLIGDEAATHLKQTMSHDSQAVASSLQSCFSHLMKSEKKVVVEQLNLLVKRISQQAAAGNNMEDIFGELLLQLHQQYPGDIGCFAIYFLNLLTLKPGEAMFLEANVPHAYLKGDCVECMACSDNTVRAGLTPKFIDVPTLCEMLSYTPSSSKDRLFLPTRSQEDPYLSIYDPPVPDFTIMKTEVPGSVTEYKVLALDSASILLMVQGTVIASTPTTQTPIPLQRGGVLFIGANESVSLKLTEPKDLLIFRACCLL
The inhibition is the change of the read-out against control, counted positive when it falls. On to `CCOC(=O)NC(=O)CSc1ccccn1`, for which the inhibition is 2.1%.
Regarding `C=CCNc1nc2c(c(=O)[nH]c(=O)n2C)n1CCCCC`, the inhibition is 2.9%.
To `Clc1nssc1=Nc1ccccc1` belongs 57% (active); to `O=C(CSc1nnnn1-c1ccc(F)cc1)NC1CCCCC1`, 15.6%.
To `C=C(C)CSc1nnc2n(N)c(=O)c3ccccc3n12` belongs -4.8%.
Regarding `Cc1cc2nc3c(=O)n(C4CCCCC4)c(=O)[nH]c3nc2cc1N`, the inhibition is 51.7% (active).
The same measure for `O=C(N/N=C\c1ccc(-c2ccccc2[N+](=O)[O-])o1)C1COc2ccccc2O1` (stereo not drawn): 33.9%.
The same measure for `COC(=O)c1ccc2c(c1)C(C)(C)C(/C=C/c1ccccc1O)=[N+]2C`: 39.9%; for `COc1ccc(Cn2c(C)c(C)c(C#N)c2NC(=O)Nc2cccc(C)c2)cc1`: -1.9%; for `COc1ccc(NC(=S)NNC(=O)c2nnn(-c3ccccc3)c2C)cc1`: -2%.
`CSC1=N/C(=C\c2ccc(C)s2)C(=O)S1`: the inhibition is 7%.
For the compound `O=C(CCc1cnccn1)NC1CCCc2c1cnn2-c1ccc(F)cc1F` (stereo not drawn), the inhibition is 6.3%.
As to `COc1ccc(S(=O)(=O)N2CCCC(C(=O)NCc3ccccn3)C2)cc1Cl` (stereo not drawn), the inhibition was 62.4% (active).
As for `FC(F)Oc1cccc(NC(=S)N2CCN(c3ccccn3)CC2)c1`, the inhibition was 65.6% (active).
With `Cc1ccc(O)c(C(=O)c2cnc3c(c2)CN(C)C(=O)N3)c1`, the inhibition was 3.7%.
To `Cc1ccc(/C=N/n2c(C)nnc2C)cc1` belongs 3.6%.
The same measure for `CCc1nnc(NC(=O)c2ccc(S(=O)(=O)N3CCN(Cc4ccccc4)CC3)cc2)s1`: -1.5%.
The same measure for `CCOc1ccc(CNc2ccc(N3CCCC3)cc2)cc1`: 85.9% (active); for `O=c1[nH]c(-c2ccncc2)nc2ccccc12`: 71.3% (active); for `CCCn1nnnc1NC(=O)c1cc(Br)ccc1OC`: 0.2%.
Take `COc1cccc(/C=N/NC(=O)Cn2ccnc2C)c1`: the inhibition was 14.6%.
In the case of `CCOC(=O)c1c(C)oc2c1C(=O)c1ccccc1C2=O`, the inhibition was -48.2%.
The same measure for `CC(=O)N1c2ccccc2C2(O)N=C(C)SC12` (stereo not drawn): 60.3% (active); for `COC(=O)C1=C(N)Oc2cc(C)n(C)c(=O)c2C1c1ccc(Cl)cc1` (stereo not drawn): 1.3%; for `Nc1nc(-c2ccccc2)c(-c2ccccc2)s1`: -1.1%.
Regarding `CCOC(=O)C1CCN(S(=O)(=O)c2ccc(CC)cc2)CC1`, the inhibition was -5.3%.
The same measure for `C=CCSc1nc2sc3c(c2c(=O)n1CC)CCc1ccccc1-3`: 71.8% (active); for `Cc1ccc(C)c(NC(=S)N(Cc2ccc(Cl)cc2)Cc2ccc(C(=O)O)cc2)c1`: -4.3%.
The same measure for `CN(C)C=Nc1c(Br)cc(Br)c2nonc12`: 70.8% (active).
The same measure for `Cc1ccc(N(C(C)C(=O)Nc2c(C)n(C)n(-c3ccccc3)c2=O)S(C)(=O)=O)cc1C` (stereo not drawn): -4.4%; for `CCSc1nnc(NC(=O)c2ccc(S(=O)(=O)N(C)C)cc2)s1`: -9.1%; for `COc1cccc(-c2nc(CS(=O)(=O)CC(=O)Nc3cccc(C)c3C)c(C)o2)c1`: 7.1%.
As for `CC1=CC(C)(C)Nc2ccc(OC(=O)CN3C(=O)c4ccccc4C3=O)cc21`, the inhibition is 16.6%.
To `COCCN(CCOC)S(=O)(=O)c1ccc(C(=O)Nc2nnc(COC)o2)cc1` belongs -8.8%.
The same measure for `Cc1sc2nc(CSc3n[nH]c(N)n3)[nH]c(=O)c2c1C`: -10.2%; for `CCN(CC)C(=O)c1ccc(/C=C/c2c[nH]c3ccccc23)[n+](C)c1`: 8.9%; for `CCN(CC)C(=O)C1=C(C)NC(=S)NC1c1cccs1` (stereo not drawn): -9%.
Consider `CC(C)c1nc(SCC(=O)c2ccccc2)c2c(=O)n(C)c(=O)n(C)c2n1`, for which the inhibition is 5.8%.
The same measure for `COC1OC(COC(=O)CNC(=O)OC(C)(C)C)C(O)C(O)C1O` (stereo not drawn): -0.1%; for `O=c1cc(-c2ccc(O)cc2)oc2cc(O)c(C3OC(CO)C(O)C(O)C3O)c(O)c12` (stereo not drawn): 7.9%.
The same measure for `Oc1c(/C=N/Nc2cccc3cccnc23)ccc2ccccc12`: -30.2%.
For the compound `CCS(=O)(=O)c1ccc2oc(Nc3ccc(C(C)(C)C)cc3)nc2c1`, the inhibition is 15.9%.
For `O=C(CCn1c(=O)sc2ccccc21)NCCC1=CCCCC1`, the inhibition is 3.6%.
To `N#Cc1c(N2CCCC(O)C2)nc(N)c2c(N)nc3c(c12)CC(=O)N3C12CC3CC(CC(C3)C1)C2` (stereo not drawn) belongs 64.7% (active); to `Cc1ccc(-c2nc(N)s[n+]2-c2ccccc2)cc1`, 106% (active).
In the case of `O=S1(=O)NC(=NCCc2ccccn2)c2ccccc21`, the inhibition was -7.8%.
Take `COc1cc(OC)cc(C(=O)NNC(=O)Cc2ccc(OC)c(S(=O)(=O)N3CCOCC3)c2)c1`: the inhibition is 2.7%.
The same measure for `Oc1ccc(-c2csc(Nc3ncccn3)n2)cc1`: -4.9%.
On to `Cc1nn(CC(=O)NNC(=S)Nc2ccccc2)c(C)c1[N+](=O)[O-]`, for which the inhibition is 0%.
The same measure for `COc1ccccc1CNc1ccc(C(=O)O)cc1`: 1.8%.
Regarding `O=C(CSc1ccc2c(c1)OCCO2)Nc1cccc(S(=O)(=O)N2CCCCC2)c1`, the inhibition is 12.6%.
`NCCCC[C@@H]1NC(=O)[C@H](CCC(=O)O)NC(=O)c2cc([N+](=O)[O-])cc(I)c2OCC[C@@H](C(N)=O)NC1=O`: the inhibition was -36.4%.
To `COCCCN=C(c1ccco1)n1c(=S)nc(-c2ccco2)n(CCCOC)c1=S` belongs 52.4% (active).
Consider `COC(=O)C1CCN(C2CC(=O)N(c3cc(C)cc(C)c3)C2=O)CC1` (stereo not drawn), for which the inhibition was -1.3%.
Consider `O=S(=O)(c1ccc2c(c1)oc1ccccc12)N1CCOCC1`, for which the inhibition is 9.1%.
To `CCN(CC)c1ccc(/C=C2\NC(=O)NC2=O)cc1` belongs 9.7%; to `Cc1cccc(C(=O)CC(=O)c2cc(Cl)ccc2O)c1`, 5.2%.
The same measure for `CCN=C(NS(=O)(=O)c1ccc(Br)cc1)c1ccc(Cl)cc1`: 10.4%; for `COC(=O)c1ccccc1NC(=O)COC(=O)/C=C/c1ccco1`: -15%.
To `CC1(C)C/C(=N\O)c2cc3c(nc2C1)CCCC3` belongs -3%; to `c1ccc2c(c1)nc(N1CCN(C3CCCCC3)CC1)c1nnnn12`, 4.7%.
With `CC(=O)c1cn(CCCCCCCn2cc(C(C)=O)c(=O)[nH]c2=O)c(=O)[nH]c1=O`, the inhibition is 1.5%.
The same measure for `CN1CCN(Cc2cc(COCc3ccccc3)c3cccnc3c2O)CC1`: 43.5%.
The same measure for `COCc1cc(CN2CCCC2)c(O)c2ncccc12`: 41%; for `CCOC(=O)c1c(C)oc2c1c(C(c1cccnc1)N1CCCCC1)c(O)c1ccccc12` (stereo not drawn): 28.2%.
The same measure for `O=c1cc(-c2ccccc2)c2ccccc2[nH]1`: 9.9%; for `O=[N+]([O-])c1c(NCCCO)cc(N2CCN(Cc3ccc4c(c3)OCO4)CC2)c2nonc12`: 13%.
`CNCCOc1ccccc1C(C)(C)C`: the inhibition is 5.9%.

The values above are taken from PubChem BioAssay AID1209 (Sanford-Burnham Center for Chemical Genomics, 2008).
